Measured values as given in publication PMC4336329 (PLoS ONE, 2015).
The whole screen tested about 310,000 compounds, of which about 14,000 (4.5%) showed an effect of 50% or more. Effects have a minus sign here. This excerpt belongs to a sample that is enriched for strong results.

Each compound was assayed against human ether-à-go-go-related gene (hERG) potassium channel (human, UniProt Q12809) (assay: primary screen, population patch clamp on CHO cells stably expressing hERG; higher = less effect of the substance).
Sequence of human ether-à-go-go-related gene (hERG) potassium channel (Q12809 whole entry, looked up): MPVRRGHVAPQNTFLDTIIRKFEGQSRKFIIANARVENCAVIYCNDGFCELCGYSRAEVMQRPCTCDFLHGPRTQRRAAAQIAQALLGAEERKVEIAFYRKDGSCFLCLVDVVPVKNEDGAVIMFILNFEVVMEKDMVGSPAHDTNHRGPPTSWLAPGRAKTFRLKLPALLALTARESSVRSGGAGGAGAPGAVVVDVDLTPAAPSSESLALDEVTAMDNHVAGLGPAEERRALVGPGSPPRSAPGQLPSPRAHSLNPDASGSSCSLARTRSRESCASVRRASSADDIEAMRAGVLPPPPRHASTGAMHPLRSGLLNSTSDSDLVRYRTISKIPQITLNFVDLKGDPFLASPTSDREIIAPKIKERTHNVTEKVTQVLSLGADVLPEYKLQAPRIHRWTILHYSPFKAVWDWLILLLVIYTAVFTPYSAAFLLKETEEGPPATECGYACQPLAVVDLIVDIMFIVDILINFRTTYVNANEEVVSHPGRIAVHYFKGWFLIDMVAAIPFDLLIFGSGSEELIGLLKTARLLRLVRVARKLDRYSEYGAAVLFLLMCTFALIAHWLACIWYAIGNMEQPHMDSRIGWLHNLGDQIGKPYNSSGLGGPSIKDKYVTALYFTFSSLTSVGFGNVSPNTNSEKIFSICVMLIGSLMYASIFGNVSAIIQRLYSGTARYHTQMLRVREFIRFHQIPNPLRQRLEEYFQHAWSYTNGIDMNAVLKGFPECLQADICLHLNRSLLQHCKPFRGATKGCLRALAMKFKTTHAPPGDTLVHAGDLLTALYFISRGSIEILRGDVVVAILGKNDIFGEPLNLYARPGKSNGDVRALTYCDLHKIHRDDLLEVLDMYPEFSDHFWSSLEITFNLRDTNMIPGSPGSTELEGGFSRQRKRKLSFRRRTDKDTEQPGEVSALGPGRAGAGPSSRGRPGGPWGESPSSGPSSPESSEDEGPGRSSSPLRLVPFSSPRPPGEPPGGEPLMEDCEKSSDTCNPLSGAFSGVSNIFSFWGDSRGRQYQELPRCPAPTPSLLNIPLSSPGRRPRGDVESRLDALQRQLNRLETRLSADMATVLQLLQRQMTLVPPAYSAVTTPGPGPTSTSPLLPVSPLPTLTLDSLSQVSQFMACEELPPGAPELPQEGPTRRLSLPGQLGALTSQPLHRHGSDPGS
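Also: peak tail current of the secondary pulse compared with the same well before compound.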

SMILES	hERG current change (%, negative = inhibition) at 10uM [%]
Cc1ccc(C2CN(C)CC2C(=O)c2ccc(F)cc2)cc1 (centres unmarked)	-53.2
NC(=O)CC(NC(=O)c1cccc(Br)c1)c1ccc(NC2CCC2)c([N+](=O)[O-])c1 (centres unmarked)	-59.8
COc1ccc(C(=O)N(Cc2nc(-c3ccc(C)cc3)no2)C(C)C)cc1OC	-31.4
O=C(c1cnn2ccccc12)N(Cc1ccco1)C1CCCC1	4.7
O=C(CN1CCN(S(=O)(=O)c2ccccc2)CC1)Nc1ccc(Cl)c(Cl)c1	-16
O=c1c2ccccc2nc(Cc2ccccc2)n1-c1ccc(O)cc1	-23.9
Cn1c(=O)[nH]c2nnc(-c3ccc(Cl)c(Cl)c3)nc2c1=O	8.52
O=C(CCC(=O)N1CCSc2ccccc21)Nc1ccc(F)cc1	-4.12
Cc1cccc(-n2c(SCC(=O)Nc3ccc4c(c3)OCO4)nnc2-c2ccoc2C)c1	-0.162
COC(=O)[C@H]1Cc2c([nH]c3ccccc23)[C@H](c2ccccc2)N1	5.76
Fc1ccc(N2CCN(c3nc(CN4CCOCC4)nc4scc(-c5ccccc5)c34)CC2)cc1	-5.05
O=C1CCC(=O)N1c1ccc(-c2nc3ccccc3s2)cc1	16
CC(=O)c1ccc(-n2c(C)ccc2-c2ccccc2)cc1	1
CCOC(=O)Cn1c(=O)c2c(nc(N3CCCCC3)n2Cc2ccccc2)n(C)c1=O	-40.4
CCn1c(C2CC(=O)N(c3ccc(C)c(C)c3)C2)nc2ccccc21 (centres unmarked)	-11.5
O=C(COc1coc(CN2CCc3ccccc3C2)cc1=O)Nc1ccc([N+](=O)[O-])cc1	-31.7
CCCc1cnc(N2CCN(C(=O)c3ccc(OC)cc3)CC2)nc1	-52.4
CC(NC(=O)NCCCC(=O)O)(C(F)(F)F)C(F)(F)F	11.3
O=C(NCCOc1ccccc1)c1cc2ccccc2o1	-2.6
COc1ccc(C2C(C(=O)Nc3ccc(OC)c(OC)c3)c3ccccc3C(=O)N2C)cc1 (centres unmarked)	27.7
CC(NCc1ccc(Cl)cc1Cl)C(O)c1ccccc1.Cl (centres unmarked)	-26.6

SMILES	hERG current change (%, negative = inhibition) at 10uM [%]
COc1ccccc1Nc1nc(N)nc(CSCCO)n1	15
O=c1[nH]c(-c2ccccn2)nc2ccccc12	-3.46
COc1ccc(CCNC(=O)CSCc2ccc([N+](=O)[O-])cc2)cc1	-44.8
CCC(=NCCN1CCOCC1)c1c(O)n(C2CCCCC2)c(=O)[nH]c1=O	-6.76
COc1cc(NC(=O)c2nccn2C)cc(C(=O)Nc2cccc(C(F)(F)F)c2)c1	5.31
O=C(Nc1ccc(S(=O)(=O)N2CCOCC2)cc1)c1ccco1	-20.3
COc1cccc(NC(=S)N2CCN(c3ccc([N+](=O)[O-])cc3)CC2)c1	-27.5
COc1ccccc1C(=O)N/C(=C\c1ccc(Br)cc1)C(=O)NCCCO	-34.3
Cc1cccc(CSc2nnc(CCNC(=O)OC(C)(C)C)o2)c1	-7.22
Cc1cc(F)ccc1NS(=O)(=O)c1c(C)nc2scc(C)n2c1=O	-35.8
CCc1c(C)nc2c(C)cccc2c1SCCC#N	17.7
O=C(CCC(=O)N1CCSc2ccccc21)NC1CCCCC1	-2.55
CCCCNC(=O)C(C#N)c1nc2ccccc2nc1N1CCN(c2ccccc2F)CC1 (centres unmarked)	4.79
COc1ccccc1C(=O)NNC(=O)C1CC=CCC1 (centres unmarked)	18.7
CC1Cc2ccccc2N1S(=O)(=O)c1cccc(C(=O)NCCCO)c1 (centres unmarked)	-27.9
COc1cc(NC(=O)CN2CCC(Cc3ccccc3)CC2)c(C)cc1[N+](=O)[O-]	6.01
O=C(NCc1ccc(F)cc1)c1cc(-c2ccncc2)nc2ccccc12	-64.7
CC(C)C(NC(=O)C1CCC(C(C)(C)C)CC1)C(=O)NCCc1ccc(S(N)(=O)=O)cc1 (centres unmarked)	14.1
CC(=O)Nc1ccc(S(=O)(=O)N2CCC3(CC2)CC(=O)c2ccccc2O3)cc1	-36.6
Cc1cc(-c2ccccc2)nc2cc(C(=O)NCCCn3ccnc3)nn12	-22.2
CC(=O)N(CCN(C)C)c1nc2cc3c(cc2s1)OCCO3.Cl	10.6

SMILES	hERG current change (%, negative = inhibition) at 10uM [%]
CCCCN(C)CCCNC(=O)c1cc(-c2cccs2)nc2ccccc12	-85.6
CCN1CCn2c3c(c4cc(C)ccc42)CCCC31 (centres unmarked)	-54.2
COc1cc(/C=N\NC(=O)c2ccc(C)nc2)ccc1OC(=O)c1ccc2c(c1)OCO2	-7.08
COC(=O)c1ccccc1S(=O)(=O)N1CCC(C(=O)OC(C)C(=O)Nc2ccccc2OC)CC1 (centres unmarked)	-51.3
COc1ccc(C)cc1NC(=O)CN1C(=O)COc2ccc(S(=O)(=O)N3CCC(C)CC3)cc21	26.3
O=C(COC(=O)C1CCN(C(=O)c2ccc(Cl)cc2)CC1)NC1CCS(=O)(=O)C1 (centres unmarked)	26.9
Cc1cc(/C=C2/C(=N)N3C(=NC2=O)SN=C3S(C)(=O)=O)c(C)n1-c1ccc(F)cc1	47.6
CCOCCn1c(=O)c2c(nc3n2CCCN3CCc2ccccc2)n(C)c1=O	-22.8
CC(C)C[C@@]12C(=O)N(c3cccc(Cl)c3)C(=O)N1[C@H](c1ccc(Cl)cc1)[C@@H]1C(=O)N(C3CCCCC3)C(=O)[C@@H]12	11.2
O=C(Nc1nc2ccccc2s1)c1cccc(S(=O)(=O)N2CCc3ccccc32)c1	-7.03
Cc1ccc(C(=O)N2CCN(c3ccccn3)CC2)cc1	-14.3
O=C(CNC(=O)c1ccccc1)NCc1nc2ccccc2[nH]1	3.76
Cc1nc(C(=O)Nc2ccccc2Cl)cc2c1[nH]c1ccccc12	0.837
O=C(CSc1ccccc1)N1CCN(S(=O)(=O)c2ccccc2F)CC1	-23.9
O=C(CSc1nc(Nc2ccccc2)nc(N2CCOCC2)n1)NC1CCCCC1	-3.3
CCc1nc(SCc2ccc(Cl)cc2)n[nH]1	12
Cc1cnc(NC(=O)CN2CCN(c3ccccc3F)CC2)s1.Cl	12.2
COc1ccccc1CCNC(=O)c1c(C)nn(CC(C)C)c1Cl	-4.9
CCN(CC(=O)Nc1c(F)cccc1F)C(=O)CCCNC(=O)c1ccc(Cl)cc1	-7.06
CCN1CCCC1CNC(=O)Cn1cc2c(n1)CCC(C)C2 (centres unmarked)	5.4
CN(CCCCCCCCC(=O)/C=N/O)Cc1ccccc1.Cl	-58.4

SMILES	hERG current change (%, negative = inhibition) at 10uM [%]
Cc1ccc2nc(-c3ccc(SCC(=O)Nc4ccc5c(c4)OCCO5)nc3)[nH]c2c1	-5.51
COc1cccc(OCCOCC(O)CN2CCN(Cc3ccc(Cl)cc3)CC2)c1.Cl (centres unmarked)	-72.3
O=[N+]([O-])c1cc(Cl)c(O)c(-[n+]2c(-c3ccccc3)cc(-c3ccccc3)cc2-c2ccccc2)c1.[O-][Cl+3]([O-])([O-])[O-]	-38.7
CCOC(=O)c1cnn(C)c1NC(=O)c1ccc(Cl)cc1Cl	-24.5
O=C(NCc1ccc(Cl)cc1)C1CCCN(c2cnccn2)C1 (centres unmarked)	-66.5
COc1ccc(N(CC(=O)Nc2cc(C)on2)S(=O)(=O)c2ccc(Cl)cc2)cc1	9.89
CCCn1cc(SCC(=O)NCC2CCCO2)c2ccccc21 (centres unmarked)	4.17
O=C(COc1ccccc1[N+](=O)[O-])N(Cc1cccc(Br)c1)C1CCS(=O)(=O)C1 (centres unmarked)	-57.8
CCOc1ccccc1N(CC(=O)NC1CCCCC1)C(=O)CCC(=O)Nc1cc(C)ccn1	3.35
CCCn1c(=N)c(C#N)cc2c(=O)n3cccc(C)c3nc21	-53
c1cc2c(cc1Oc1nc(N3CCOCC3)nc(N3CCOCC3)n1)OCO2	3.77
CC(C)CCN1CCN(Cc2ccc(C#CCCO)cc2)CC1CCO (centres unmarked)	-6.37
C#C[C@]1(O)CC[C@H]2[C@@H]3CCC4=Cc5nc6nc7ccccc7n6cc5C[C@]4(C)[C@H]3CC[C@@]21C	-56.8
CCCCc1ccc(NC(=S)N2CCN(C(=O)c3ccco3)CC2)cc1	-75.3
CCCCn1c(O)c(C(C)=NCCc2c[nH]c3ccccc23)c(=O)[nH]c1=O	-16
CC(NCc1ccc(Cl)cc1)C(O)c1ccccc1.Cl (centres unmarked)	0.613
CCOc1cccc(CNc2ccc(O)cc2)c1OCc1ccc(Cl)cc1	10.3
c1ccc(N2CCN(c3ncnc4scc(-c5cccs5)c34)CC2)cc1	9.87
CCc1ccc(NC(=S)N(CCCN2CCN(C)CC2)Cc2cccs2)cc1	-62.5
O=C(C1CCCN1S(=O)(=O)c1cccc2nsnc12)N1CCN(c2ccccc2)CC1 (centres unmarked)	-69.5
